An excerpt weighted towards active compounds, which were near 27% of everything screened.
CYP2C9 inhib = blockers of cytochrome P450 2C9 activity – biochemical, luminescence, ADME assay, primary screen; P11712; CYP2C9 Supersomes, luciferin-H conversion; inhibition, % at 5 µM; 20% of 96,000 active;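 active = blocking of liver enzyme CYP2C9 beyond about 50% at 5 µM, limit read from the data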
CYP2C19 inh = blockers of cytochrome P450 2C19 activity – biochemical, luminescence, ADME assay, primary screen. inhibition, % at 5 µM. CYP2C19 Supersomes, luciferin-H EGE luminescence, 30 min. 21% of 96,000 active;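 active = CYP2C19 inhibition above a set limit at 5 µM in the primary screen, cut at about 50% in these data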;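 note: plate controls were negative control wells for no effect and 2.5 mM tranylcypromine positive control for full effect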
CYP2C19 activ = human CYP2C19 activators, primary screen, biochemical, luminescence; 96,000 tested, under 10 active; activation factor at 5 µM; Cytochrome P450 2C19 (Homo sapiens), P33261; recombinant CYP2C19, luciferin-H EGE luminescence; stronger effect = higher value; 0 = fully inhibited enzyme, 1 = untreated enzyme;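 active = activation factor of at least 2 at 5 µM in the primary screen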;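 note: 0 = wells with 2.5 mM tranylcypromine and 1 = vehicle-only wells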
Cav3 T inh = Cav3.2 calcium influx blockers – cell-based, Fluo-4 calcium fluorescence, FDSS, MLSMR library, primary screen; Cav3.2-expressing cells; stronger effect = lower value; B-score at 10 µM; 4% of 100,000 active; AID 449739, 2010;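 active = single-dose well whose peak fluorescence ratio is a statistical outlier from its plate by either plate-standardised score or position-corrected B-score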
Target sequence (O95180 whole entry, looked up): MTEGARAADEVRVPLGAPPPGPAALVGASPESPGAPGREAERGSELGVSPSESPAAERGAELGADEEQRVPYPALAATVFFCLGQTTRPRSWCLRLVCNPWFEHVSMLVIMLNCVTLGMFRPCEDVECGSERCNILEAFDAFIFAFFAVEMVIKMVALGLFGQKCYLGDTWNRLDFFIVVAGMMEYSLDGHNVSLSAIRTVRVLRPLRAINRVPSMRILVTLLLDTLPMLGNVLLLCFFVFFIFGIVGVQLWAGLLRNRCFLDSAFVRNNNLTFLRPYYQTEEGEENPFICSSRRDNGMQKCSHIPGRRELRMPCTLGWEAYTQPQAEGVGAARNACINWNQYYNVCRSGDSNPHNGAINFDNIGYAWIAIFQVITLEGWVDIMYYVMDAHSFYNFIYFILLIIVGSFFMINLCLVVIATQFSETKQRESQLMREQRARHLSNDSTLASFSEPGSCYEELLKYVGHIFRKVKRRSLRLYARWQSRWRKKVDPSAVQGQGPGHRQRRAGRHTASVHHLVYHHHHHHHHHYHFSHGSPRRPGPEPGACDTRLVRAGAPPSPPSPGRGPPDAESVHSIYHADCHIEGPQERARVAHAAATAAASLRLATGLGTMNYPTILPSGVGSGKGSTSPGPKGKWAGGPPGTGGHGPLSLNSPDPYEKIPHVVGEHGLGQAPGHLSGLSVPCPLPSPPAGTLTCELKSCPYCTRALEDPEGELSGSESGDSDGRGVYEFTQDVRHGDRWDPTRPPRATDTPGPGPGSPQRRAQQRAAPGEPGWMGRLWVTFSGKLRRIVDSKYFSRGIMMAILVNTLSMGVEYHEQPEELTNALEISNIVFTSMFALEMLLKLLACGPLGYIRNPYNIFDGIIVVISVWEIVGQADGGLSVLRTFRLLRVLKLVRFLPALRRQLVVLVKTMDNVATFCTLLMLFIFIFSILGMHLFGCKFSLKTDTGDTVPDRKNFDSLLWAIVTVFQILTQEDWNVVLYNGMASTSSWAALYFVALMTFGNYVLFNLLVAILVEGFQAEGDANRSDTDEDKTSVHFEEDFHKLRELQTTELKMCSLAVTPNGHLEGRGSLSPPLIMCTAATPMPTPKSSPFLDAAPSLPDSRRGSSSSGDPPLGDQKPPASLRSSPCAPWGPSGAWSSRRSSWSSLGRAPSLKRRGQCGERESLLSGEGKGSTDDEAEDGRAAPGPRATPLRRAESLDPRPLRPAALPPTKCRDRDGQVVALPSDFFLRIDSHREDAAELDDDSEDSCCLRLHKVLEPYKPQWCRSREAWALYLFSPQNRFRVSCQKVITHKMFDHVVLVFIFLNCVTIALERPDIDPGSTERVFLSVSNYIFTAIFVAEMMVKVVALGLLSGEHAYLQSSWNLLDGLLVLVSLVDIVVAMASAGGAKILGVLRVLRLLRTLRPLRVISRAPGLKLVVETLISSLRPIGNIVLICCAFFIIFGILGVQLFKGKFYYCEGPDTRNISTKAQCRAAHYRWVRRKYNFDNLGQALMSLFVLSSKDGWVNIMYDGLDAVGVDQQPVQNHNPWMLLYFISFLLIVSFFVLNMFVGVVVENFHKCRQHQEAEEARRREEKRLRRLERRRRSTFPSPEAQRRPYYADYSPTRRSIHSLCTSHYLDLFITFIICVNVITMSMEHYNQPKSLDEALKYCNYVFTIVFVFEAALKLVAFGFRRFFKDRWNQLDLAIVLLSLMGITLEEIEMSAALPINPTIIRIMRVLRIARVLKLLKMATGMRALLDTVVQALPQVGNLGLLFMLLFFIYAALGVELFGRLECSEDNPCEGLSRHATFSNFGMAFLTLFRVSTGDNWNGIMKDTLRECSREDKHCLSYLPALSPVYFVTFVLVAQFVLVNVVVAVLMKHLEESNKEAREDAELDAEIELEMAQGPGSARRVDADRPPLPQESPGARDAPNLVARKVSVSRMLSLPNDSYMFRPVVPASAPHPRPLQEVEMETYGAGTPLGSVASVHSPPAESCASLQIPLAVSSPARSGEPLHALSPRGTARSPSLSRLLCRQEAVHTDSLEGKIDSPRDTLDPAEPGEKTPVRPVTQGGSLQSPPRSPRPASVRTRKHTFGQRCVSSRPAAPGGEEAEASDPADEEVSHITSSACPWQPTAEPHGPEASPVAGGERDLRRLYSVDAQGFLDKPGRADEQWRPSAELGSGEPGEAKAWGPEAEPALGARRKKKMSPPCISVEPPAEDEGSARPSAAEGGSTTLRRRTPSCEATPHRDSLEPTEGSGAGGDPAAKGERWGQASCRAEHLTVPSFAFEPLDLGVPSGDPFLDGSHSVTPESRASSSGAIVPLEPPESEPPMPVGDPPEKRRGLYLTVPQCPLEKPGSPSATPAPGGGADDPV
CYP2C9 activ = human CYP2C9 activators, primary screen, biochemical, luminescence | activation factor at 5 µM | 1.4% of 96,000 active | recombinant CYP2C9, luciferin-H conversion; stronger effect = higher value; factor 1 = untreated enzyme, 0 = blocked | AID 1024, 2008;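 active = activation factor of 2 or more for CYP2C9 at a 5 µM dose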;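 note: 0 = sulfaphenazole-blocked wells and 1 = vehicle-only wells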
Numbers without * were called inactive; . = not tested or not shown.

SMILES	CYP2C9 inhib	CYP2C19 inh	CYP2C19 activ	Cav3 T inh	CYP2C9 activ
CCCC(c1nnnn1Cc1cccs1)N1CCN(c2nc3ccccc3s2)CC1 (stereo not given)	34	18	0.8	0.46	0.7
CCn1c2ccccc2c2cc(NC(=O)c3ccco3)ccc21	-40	45	0.5	-1.1	1.4
COc1ccc(/C=N/Nc2ccccc2)cc1Cn1nc(C)c([N+](=O)[O-])c1C	50*	72*	0.3	-1.7	0.5
COc1ccc(Cn2c(SCc3ccc(C)cc3)nc3cc(OC)c(OC)cc3c2=N)cc1Cl	69*	-4	1	-0.17	0.3
COc1ccc(OC)c(NC(=O)CCN2CCCCCC2)c1	.	.	.	0.074	.
Cc1cc2n(n1)C(c1ccc3c(c1)OCO3)Nc1c(C)cccc1-2 (stereo not given)	92*	98*	0	-3.3	0.1
CC(=O)Nc1nc(-c2ccc(Br)s2)cs1	24	28	0.7	-0.82	0.8
CCc1cccc(CC)c1N(COC)C(=O)Cn1ccccc1=N	-3	-13	1.1	0.044	1
CCN1CNC(=S)N(c2cccc(C)c2C)C1	11	-6	1.1	-0.29	0.9
CN1CCN(C(=O)CCC(=O)c2ccc(F)cc2)CC1	-12	2	1	0.5	1.1
O=C(Nc1ccc(S(=O)(=O)NCc2ccco2)cc1)c1ccc2ccccc2n1	24	-7	1.1	.	0.8
O=C(CSc1nc(-c2ccccc2)c(-c2ccccc2)[nH]1)Nc1nccs1	-3	-14	1.1	-2.1	1
Cc1ccc(C(=O)C(OC(=O)CN2C(=O)c3ccccc3C2=O)c2ccccc2)cc1C (stereo not given)	-96	26	0.7	-5.1*	2*
O=C(Nc1cc(Cl)cc(Cl)c1)C1CCC(=O)N1Cc1ccccc1Cl (stereo not given)	91*	96*	0	.	0.1
CCOC(=O)CSc1cc(CS(=O)(=O)c2ccccc2)nc(-c2ccccc2)n1	54*	81*	0.2	-0.087	0.5
O=C(O)CC1(Cc2nc(-c3cccs3)no2)CCCC1	4	-5	1.1	-0.074	1
CN(C)S(=O)(=O)c1ccc(C(=O)N2CCN=C2SCc2cccnc2)cc1	-3	-9	1.1	0.063	1
N#Cc1c(-c2ccc(Cl)cc2Cl)nc2n(c1=O)CCS2	62*	93*	0.1	-0.94	0.4
Cc1ccc(C(=O)C(OC(=O)COc2ccccc2C)c2ccccc2)cc1 (stereo not given)	39	49	0.5	.	0.6
O=C(c1cccc(F)c1)N1CCc2ccccc2C1	9	70*	0.3	0.0068	0.9
COc1ccc(CCNC(=O)CN(c2ccc(OC)c(OC)c2)S(C)(=O)=O)cc1OC	16	3	1	0.079	0.8
Nc1cc2nc3ccccc3oc-2cc1=O	.	.	.	-0.12	.
CC(=O)Nc1ccc2nc(C)n(Cc3ccc(Cl)cc3)c(=O)c2c1	.	.	.	0.33	.
CCCNc1nc(-c2cc(C(=O)Nc3ccccc3)on2)cc(C(C)C)n1	.	.	.	-1.2	.
Cc1cccc(C(=O)N2CCN(c3ccccn3)CC2)c1	.	.	.	1.2	.
SMILES	CYP2C9 inhib	CYP2C19 inh	CYP2C19 activ	Cav3 T inh	CYP2C9 activ
COc1ccccc1N1CCN(C(=O)c2cc(-c3ccc(C)cc3)on2)CC1	41	19	0.8	-4.2*	0.6
O=C(c1ccc(NS(=O)(=O)c2cccs2)cc1)N1CCCCC1	.	.	.	0.2	.
CCO[C@@H]1OC(C(=O)O)=C[C@H](c2ccc3c(c2)OCO3)[C@H]1CCCO	.	.	.	0.21	.
O=C(NCCc1ccc(Cl)cc1)C1CCC(CNc2c(N3CCCCC3)c(=O)c2=O)CC1 (stereo not given)	.	.	.	0.19	.
COc1ccc(-c2noc(CSc3nnc(Cc4ccccc4)n3-c3cccc(C)c3)n2)cc1OC	55*	98*	0	-5.5*	0.5
Cc1cc(C)c(S(=O)(=O)c2ccccc2)c(OC(=O)c2c(Cl)cc(Cl)cc2Cl)n1	44	53*	0.5	-6.5*	0.6
N#CC(C(=O)NCc1ccco1)c1nc2ccccc2nc1N1CCOCC1 (stereo not given)	88*	79*	0.2	-3.6*	0.1
O=C(CN(C(=O)CSc1nc2ccccc2o1)c1cccc(F)c1)NC1CCCCC1	63*	74*	0.3	-5.6*	0.4
CCc1nc(N2CCOCC2)c(C#N)c2c1COC(C)(C)C2	12	60*	0.4	-0.073	0.9
COCCNC(=O)C(c1ccco1)N(C(=O)Cn1nnc2ccccc21)c1cc(C)ccc1C (stereo not given)	12	36	0.6	0.034	0.9
CC(C)Cn1c(CNC(=O)c2ccccc2)nc2ccccc21	27	72*	0.3	-0.41	0.7
O=C(NCC1CC1)c1ccc(Nc2nc3ccc(Br)cc3[nH]2)cc1	69*	32	0.7	-0.086	0.3
O=C1N[C@@H](Cc2ccccc2)C(=O)N2[C@H]1C[C@]1(Br)c3ccccc3N(S(=O)(=O)c3ccc(F)cc3)[C@H]21	.	.	.	-2.5	.
Cc1cc2c(cc(C(=O)OCC(=O)NCc3ccco3)n2C)s1	2	4	1	-2.9	1
Cn1cccc1C1Nc2ccccc2NC2=C1C(=O)CC(C)(C)C2 (stereo not given)	0	-33	1.3	0.15	1
Cc1cc(S(=O)(=O)N(Cc2ccccn2)Cc2ccco2)ccc1-n1cnnn1	54*	75*	0.3	-0.35	0.5
Cn1c(=O)c2c(nc(NCCCO)n2Cc2cccc(C(F)(F)F)c2)n(C)c1=O	29	59*	0.4	0.0026	0.7
CCOc1ccc(C2CC(c3ccccc3C)n3nc(N)nc3N2)cc1 (stereo not given)	4	25	0.8	-1.2	1

Screens: PubChem BioAssay, several laboratories
